Data taken from PubChem BioAssay AID1159580 (chemical genetic matrix, 2015).
Where “and” joins values, the source holds several entries; their conditions need not be identical. Identical values can stand only once. Hit rate of the full screen: of about 5,500 compounds, about 2,000 (36%) were called active. Inconclusive results (about 18%) are left out. Cut-off read from the data, not from the text of the source: active = normalized growth mostly below about 0.91 (no sharp cut-off); inconclusive = no clear call, values can overlap the other calls; inactive = mostly above about 0.92. Some of the results follow.

Experiment: chemical genetic growth profiling, strain panel (AID 1159580);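 note: tested at 20 µM; growth read once vehicle control cultures reached saturation at 30 °C; 1 = growth at the plate median or of vehicle wells; lower values mean less growth of the strain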
Conditions: S. cerevisiae deletion strains, growth OD

Measured: normalized growth

CC(C)c1ccc2c(c1)CCC1[C@](C)(CN)CCC[C@]21C (stereo partly specified)
inactive: locus YAL030W, strain snc1, stronger effect = lower value 1.01 | locus YBL061C, strain skt5, stronger effect = lower value 1.01 | locus YBR009C, strain hhf1, stronger effect = lower value 0.927 | locus YBR023C, strain chs3, stronger effect = lower value 0.947 | locus YBR171W, strain sec66, stronger effect = lower value 1.02 | locus YBR229C, strain ROT2, stronger effect = lower value 0.925 | locus YBR231C, strain swc5, stronger effect = lower value 0.974 | locus YBR279W, strain paf1, stronger effect = lower value 0.976 | locus YCL011C, strain gbp2, stronger effect = lower value 0.942 | locus YCL016C, strain dcc1, stronger effect = lower value 0.952 | locus YCL061C, strain MRC1, stronger effect = lower value 0.983 | locus YCL069W, strain vba3, stronger effect = lower value 1 | locus YCR088W, strain abp1, stronger effect = lower value 1.01 | locus YDL005C, strain med2, stronger effect = lower value 1.03 | locus YDL040C, strain nat1, stronger effect = lower value 1.01 | locus YDR001C, strain nth1, stronger effect = lower value 1.02 | locus YDR137W, strain rgp1, stronger effect = lower value 1.03 | locus YDR159W, strain sac3, stronger effect = lower value 1.02 | locus YDR195W, strain ref2 1.1 | locus YDR297W, strain sur2, stronger effect = lower value 0.992 | locus YDR334W, strain swr1, stronger effect = lower value 1.01 | locus YDR335W, strain msn5, stronger effect = lower value 0.969 | locus YEL003W, strain gim4, stronger effect = lower value 0.927 | locus YEL037C, strain rad23, stronger effect = lower value 1.01 | locus YEL061C, strain CIN8 (second series), stronger effect = lower value 1.01 | locus YER015W, strain faa2, stronger effect = lower value 0.951 | locus YER016W, strain bim1, stronger effect = lower value 1.02 | locus YER111C, strain swi4, stronger effect = lower value 1.03 | locus YGL167C, strain pmr1, stronger effect = lower value 1.01 | locus YGL173C, strain kem1, stronger effect = lower value 0.971 | locus YGL227W, strain vid30, stronger effect = lower value 1.02 | locus YGL240W, strain doc1, stronger effect = lower value 0.959 | locus YGL253W, strain hxk2, stronger effect = lower value 0.973 | locus YHR013C, strain ard1, stronger effect = lower value 0.886 | locus YHR027C, strain rpn1, stronger effect = lower value 1.02 | locus YHR079C, strain IRE1, stronger effect = lower value 0.964 | locus YHR094C, strain hxt1, stronger effect = lower value 0.949 | locus YHR142W, strain chs7, stronger effect = lower value 0.89 | locus YIL125W, strain kgd1, stronger effect = lower value 0.961 | locus YJL092W, strain hpr5, stronger effect = lower value 0.991 | locus YJL095W, strain BCK1 (second series), stronger effect = lower value 0.995 | locus YJL115W, strain asf1, stronger effect = lower value 1.01 | locus YJL129C, strain trk1, stronger effect = lower value 0.954 | locus YJL134W, strain LCB3, stronger effect = lower value 0.987 | locus YJL154C, strain vps35, stronger effect = lower value 1.02 | locus YJL164C, strain tpk1, stronger effect = lower value 0.931 | locus YJR066W, strain TOR1, stronger effect = lower value 0.919
0.108 (active) and 0.995 (inactive): locus YJL095W, strain BCK1, stronger effect = lower value
active: locus YAL013W, strain DEP1, stronger effect = lower value 0.598 | locus YAL021C, strain ccr4, stronger effect = lower value 0.819 | locus YAL026C, strain drs2, stronger effect = lower value 0.0819 | locus YBR021W, strain FUR4, stronger effect = lower value 0.392 | locus YCL029C, strain bik1, stronger effect = lower value 0.652 | locus YDL035C, strain GPR1, stronger effect = lower value 0.253 | locus YDL074C, strain BRE1, stronger effect = lower value 0.45 | locus YDL101C, strain DUN1, stronger effect = lower value 0.199 | locus YDL134C, strain PPH21, stronger effect = lower value 0.486 | locus YDL185W, strain tfp1, stronger effect = lower value 0.88 | locus YDL192W, strain arf1, stronger effect = lower value 0.0814 | locus YDR069C, strain doa4, stronger effect = lower value 0.839 | locus YDR101C, strain arx1, stronger effect = lower value 0.13 | locus YDR150W, strain NUM1, stronger effect = lower value 0.786 | locus YDR162C, strain NBP2, stronger effect = lower value 0.0633 | locus YDR318W, strain mcm21, stronger effect = lower value 0.457 | locus YDR388W, stronger effect = lower value 0.284 | locus YDR392W, strain spt3, stronger effect = lower value 0.5 | locus YDR502C, strain sam2, stronger effect = lower value 0.0848 | locus YEL061C, strain CIN8, stronger effect = lower value 0.65 | locus YER110C, stronger effect = lower value 0.684 | locus YER155C, strain BEM2 (second series), stronger effect = lower value 0.367 | locus YER167W, strain BCK2, stronger effect = lower value 0.661 | locus YFR010W, strain ubp6, stronger effect = lower value 0.811 | locus YGL078C, strain dbp3, stronger effect = lower value 0.906 | locus YGL086W, strain mad1, stronger effect = lower value 0.167 | locus YGL248W, strain PDE1, stronger effect = lower value 0.368 | locus YGR078C, strain PAC10, stronger effect = lower value 0.334 | locus YGR135W, strain pre9, stronger effect = lower value 0.117 | locus YGR229C, strain SMI1, stronger effect = lower value 0.0707 | locus YGR252W, strain gcn5, stronger effect = lower value 0.174 | locus YHR079C, strain IRE1 (second series), stronger effect = lower value 0.646 | locus YHR129C, strain ARP1, stronger effect = lower value 0.701 | locus YHR200W, strain rpn10, stronger effect = lower value 0.162 | locus YIL066C, strain RNR3, stronger effect = lower value 0.34 | locus YIL073C, strain SPO22, stronger effect = lower value 0.147 | locus YIR030C, strain dcg1, stronger effect = lower value 0.19 | locus YJL166W, strain qcr8, stronger effect = lower value 0.894 | locus YJL168C, strain set2, stronger effect = lower value 0.714 | locus YJL187C, strain SWE1 (second series), stronger effect = lower value 0.243 | locus YJR043C, strain POL32, stronger effect = lower value 0.635 | locus YJR075W, strain HOC1, stronger effect = lower value 0.392
0.183 (active) and 0.967 (inactive): locus YHR030C, strain SLT2, stronger effect = lower value
